Compound activity from PubChem.
An excerpt weighted towards active compounds, which were near 6.1% of everything screened.
ATXN viability: cell viability loss in ATXN counter-screen | Potency, µM (highest dose often 56.7 µM), hits mostly cytotoxic | S2 cells (HEK-293 line with an ATXN2-luciferase reporter) viability, CellTiter-Fluor protease fluorescence, 24 h | hit rate 0.49% among 400,000; further: nearly all actives have a fitted effect of over 40% in size
ATXN2 expr inh: ATXN2 expression inhibition | HEK-293 ATXN2-luciferase reporter, luminescence, 24 h | Potency, µM (titrated, usually from 57 µM), for the others: top-dose activity change, negative = inhibition, most hits filed as inhibitors | hit rate 0.72% among 360,000 | AID 1745845; further: on the % scale 0 is the no-effect control and ±100 the full control effect; nearly all actives have a fitted effect of over 55% in size
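ATXN2-luciferase reporter cells (luciferase flanked by upstream and downstream ATXN2 gene portions) were treated 24 h at 37 °C with compounds at up to 57 uM. SteadyGlo luminescence gave expression; GF-AFC fluorescence gave viability.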
TGFb SMAD3 inh: TGF-b pathway inhibition; HepG2 CAGA-GFP TGF-b/SMAD3 reporter, GFP fluorescence, 18 h; TGF-beta stimulated, 500 pg/mL final; Potency, µM (doses to about 46.1 µM), for the others: at the highest dose activity, negative = inhibition, most hits filed as inhibitors; hit rate 1.2% among 410,000; AID 588855; further: on the % scale 0 is the no-effect control and ±100 the full control effect; nearly all actives have a fitted effect of over 65% in size
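First, reporter cells (HEPG2 CAGA-GFP) rested 2 h at 37 degrees C. Next, compounds were pinned in and TGF-beta added to 500 pg/mL final. After 18 h, GFP was imaged per cell and summed per well.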
HepG2 viability: HepG2 cytotoxicity, counter-screen for TGF-b inhibitors | HepG2 CAGA-GFP viability, ATP luminescence, 18 h | Potency, µM (doses to about 46.1 µM), inactives show at the highest dose activity change, negative = cytotoxicity, hits mostly cytotoxic | hit rate 0.76% among 410,000 | AID 588856
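CellTiter-Glo luminescence gave cytotoxicity after 18 hours at 37 degrees C. The cells were HepG2 CAGA-GFP in 1% FBS DMEM, stimulated with 500 pg/mL TGF-beta after compound addition. %Activity was normalised to no-cell wells (complete cell-killing) and DMSO (no toxicity), and curves were fitted and classified.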
Gal4-VP16 FLuc: Gal4-VP16 reporter inhibition counter-screen; Drosophila S2 Gal4-VP16 UAS-luciferase, luminescence, 20 h; Potency, µM (doses to about 53.6 µM), for the others: at the top dose activity, negative = inhibition, hits mostly inhibitors; hit rate 3.5% among 310,000; AID 2546;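 further: Gal4-VP16 expression switched on by copper sulfate through the metallothionein promoter; on the % scale 0 is the no-effect control and ±100 the full control effect; nearly all actives have a fitted effect of over 50% in size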
RORg inh: inhibitors of mouse ROR gamma transcriptional activity; P51450; Drosophila S2 Gal4-RORgamma UAS-luciferase reporter, 20 h; Potency, µM (series often up to 53.6 µM), without a hit: at the highest dose activity change, negative = inhibition, usual class: inhibitors; hit rate 5.4% among 310,000; further: on the % scale 0 is the no-effect control and ±100 the full control effect; nearly all actives have a fitted effect of over 60% in size
Target sequence (P51450 whole entry, looked up, the tested form may be a part): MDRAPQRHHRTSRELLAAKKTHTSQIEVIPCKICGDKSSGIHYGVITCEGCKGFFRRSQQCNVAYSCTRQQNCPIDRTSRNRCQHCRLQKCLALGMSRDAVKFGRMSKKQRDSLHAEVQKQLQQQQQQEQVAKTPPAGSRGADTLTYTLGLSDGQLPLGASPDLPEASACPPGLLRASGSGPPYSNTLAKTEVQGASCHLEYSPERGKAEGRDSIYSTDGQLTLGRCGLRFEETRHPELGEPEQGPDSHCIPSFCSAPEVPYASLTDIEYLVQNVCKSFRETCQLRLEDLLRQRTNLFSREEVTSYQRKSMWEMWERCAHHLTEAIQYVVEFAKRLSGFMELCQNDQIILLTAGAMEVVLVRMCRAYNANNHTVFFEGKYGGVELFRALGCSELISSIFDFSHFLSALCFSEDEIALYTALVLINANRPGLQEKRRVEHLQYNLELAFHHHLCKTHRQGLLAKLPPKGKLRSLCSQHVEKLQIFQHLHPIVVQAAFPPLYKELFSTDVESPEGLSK
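Stable Schneider cell line, Gal4 DNA-binding domain fused to ROR gamma, UAS-luciferase. Cmpd 1 hr RT → CuSO4 700 uM final → 20 hr RT → luciferase reagent 10 min → luminescence.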
Numbers without * were called inactive; i = inactive; u = inconclusive; x = no result shown; [ ] = dose if it differs, or a comment. The call rests on the fitted dose curve; in most records, active means well fitted curve in the direction sought with a large enough effect; inconclusive means small, poorly fitted or top-dose-only effect, or another doubt; inactive means no such curve, though single readings can be large; an effect the other way counts as inactive or inconclusive. Potency means the concentration at half of the fitted maximal effect.

SMILES | ATXN viability | ATXN2 expr inh | TGFb SMAD3 inh | HepG2 viability | Gal4-VP16 FLuc | RORg inh
Cc1ccc(C(=O)C[n+]2cc(-c3ccc(C)cc3)n3c2CCCCC3)cc1 | u | u | u | -11% | 5µM* | u
Cc1ccc(C)c(OCCn2cc(C(=O)O)c3ccccc32)c1 | i | 2% | 0% | -19% | -26% | 37%
FC(F)(F)c1cccc(Nc2c3c(nc4ccc(Cl)cc24)CCC3)c1 | x | x | 18µM* | -75% | x | x
Cn1cc(CNC2CCN(c3cccc(NC(=O)c4cccnc4)c3)CC2)cn1 | i | x | x | x | x | x
CC(C)c1c(C(=O)N/N=C/c2cccs2)nnn1-c1nonc1N | i | 11% | 8% | -4% | -88% | u
Cc1[nH]c2ccccc2c1/C=N/NC(=O)c1cccc(S(=O)(=O)Nc2cccc(C(F)(F)F)c2)c1 | i | x | 10µM* | -12% | -6% | -16%
C#CCOCCOCCOCCNc1nc(N2CCN(C(=O)CCCCCCCCCCNC(=O)[C@H](CCCCN)n3cc(C[C@@H](C)CC)nn3)CC2)nc(N2CCN(C(=O)CCCCCCCCCCNC(=O)[C@H](CCCCN)n3cc(C[C@@H](C)CC)nn3)CC2)n1 | 13µM* | 22µM* | u | 10µM* | x | x
CCOCCCNC(=O)C1CCN(c2nn3cc(-c4ccc(F)cc4)nc3s2)CC1 | x | x | -15% | 5% | x | x
Cc1cc(C)cc(NC(=S)NCCSc2ccc(Cl)cc2)c1 | i | u | u | -45% | 5µM* | 2.8µM*
CCOC(=O)c1c(C)oc2nc(C)nc(NCCc3ccc(SC)cc3)c12 | i | 2% | 5% | 3% | x | x
CCc1cccc2c(C(O)(c3c[nH]c4c(CC)cccc34)c3c[nH]c4c(CC)cccc34)c[nH]c12 | x | x | u | -14% | x | x
CC(C)n1cc(CN2CCCC(C(=O)Nc3cccc(-c4cc5ccccc5[nH]4)c3)C2)cn1 (stereo not given) | u | 28µM* | u | -103% | 3% | -21%
Cc1nc(NCc2ccccc2)c2nc(-c3ccccc3)n(CCN3CCCCC3)c2n1 | x | x | x | x | -15% | 11µM*
COc1cccc(NC(=O)c2ccc3c(c2)OCCO3)c1 | i | u | -24% | 14µM* | u | u
O=C(Nc1ccc2nc(SCC(=O)N3CCOCC3)sc2c1)c1ccc(F)cc1 | x | x | -52% | -18% | x | x
Cc1cc(NC(=O)c2cccc(COc3ccc(Br)cc3)c2)no1 | u | -1% | -18% | -22% | u | 7.1µM*
N#Cc1c(-c2ccco2)cc(-c2ccccn2)nc1N | i | 43% | 2% | -49% | 11µM* | 10µM*
COc1ccc(NC(=S)N(CCCN2CCCC(C)C2)Cc2cccs2)cc1 (stereo not given) | i | -23% | -1% | -4% | -7% | 11µM*
COc1cccc(CNC(=S)Nc2cc(C)ccc2C)c1 | x | -24%[11.3 µM] | -1% | -5% | 6.3µM* | 3.2µM*
CN(C)CCNc1nc2sc3c(c2c(=O)n1-c1ccccc1)CCCCC3 | i | -25% | -18% | 14µM* | -8% | 15%
CCOc1ccc(NC(=O)c2nc(S(=O)(=O)Cc3ccc(F)cc3)ncc2Cl)cc1 | x | x | 11µM* | -96% | x | x
O=C(Nc1ccc(S(=O)(=O)Nc2ncccn2)cc1)c1ccc(S(=O)(=O)N2CCCC2)cc1 | i | 1% | 5% | -4% | -5% | 13µM*
N/C(=N/O)c1nc(N2CCCCC2)nc(N2CCCCC2)n1 | i | 7% | -12% | -6% | u | 8.9µM*
COc1cc(/C=N/n2c(COc3ccccc3)n[nH]c2=S)cc(Br)c1O | i | -4% | 1% | 4% | -21% | -38%
Cc1ccc(-c2nc(C(=O)NCc3ccccc3Cl)c3n2CCCCC3)cc1 | u | -34% | u | -8% | x | x
SMILES | ATXN viability | ATXN2 expr inh | TGFb SMAD3 inh | HepG2 viability | Gal4-VP16 FLuc | RORg inh
Cc1cc(C)cc(Nc2ncc3c(n2)CCCC3=O)c1 | i | -24% | 20% | 25% | 11µM* | 11µM*
COc1ccc2c(c1)c(C1=C(c3c[nH]c4ccccc34)C(=O)NC1=O)cn2CCCN(C)C | x | 22µM* | x | x | -5% | 20%
COc1ccc(CC(N)c2csc(NC(=O)Nc3ccc(F)cc3)n2)cc1 (stereo not given) | i | -32% | 11µM* | 18µM* | x | x
O=C1c2ccccc2NC(c2ccc(-c3ccc(Br)cc3)o2)N1O (stereo not given) | u | u | u | -29% | u | 7.1µM*
CCC(O)CNc1nc(-n2nc(C)cc2C)nc2sc3c(c12)CCCC3 (stereo not given) | x | x | x | x | u | 2.5µM*
CC(=O)Nc1cccc(NC(=O)Cn2cnc3c2c(=O)n(C)c(=O)n3C)c1 | i | 0% | -9% | -11% | x | x
CCn1c2ccccc2c2n[nH]c(=S)nc21 | i | x | -10% | -4% | 8.9µM* | 4µM*
Cc1cccc(C(=O)NC(=S)NNC(=O)c2ccccc2Cl)c1 | i | -19% | -14% | -20% | u | 4.5µM*
Clc1ccccc1-c1nc(-c2cccnc2)no1 | i | 95% | -8% | -21% | -18% | u
Cn1cc([N+](=O)[O-])c(C(=O)Nc2ccc(C3CCCCC3)cc2)n1 | u | 2% | u | -105% | -16% | 16%
CC(CC(c1ccccc1)c1ccccc1)NC(C)(C)C (stereo not given) | i | x | x | x | x | x
COC(=O)c1ccc(C[n+]2ccccc2)cc1 | i | -7% | 17% | 3% | 12% | 0.1µM*
Fc1ccc(-n2c(-c3ccco3)n[nH]c2=S)cc1 | i | 1% | 7% | 4% | u | u
Cc1ccccc1OCc1nnc(SCc2nc3ccccc3c(=O)[nH]2)n1C | i | -16% | -16% | -5% | -5% | 14%
